Measurements taken from PubChem BioAssay (Tox21).
Inconclusive results are not listed. Activity calls are given as the source filed them. Calls follow the shape of the dose curve; as a rule, active = well fitted curve in the direction sought with a large enough effect in the repeat runs; inconclusive = weak or mixed curves; inactive = no such curve, though single readings can be large; an effect the other way counts as inactive or inconclusive.

Experiments:
[1] = A CellTox Green Cytotoxicity Assay to monitor cytotoxicity in HEK293 cells - 40 hour (AID 1224871); also: nearly all actives have a fitted effect of over 45% in size; also: potency is read from the fitted curve at half-maximal effect
Procedure, shortened: (§1)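 HEK293 cells, 600/well, were preincubated 5 hours and then exposed to compounds at 37 C for up to 40 hours. A cell-impermeant cyanine dye staining dead-cell DNA was read by fluorescence at 0, 8, 16, 24, 32 and 40 h time points.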

[2] = qHTS RealTime-Glo MT Cell Viability Assay in HEK293 cells - 16 hour (AID 1224872); also: nearly all actives have a fitted effect of over 50% in size; also: potency is read from the fitted curve at half-maximal effect
Procedure, shortened: (§2)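 HEK293 cells seeded with NanoLuc/prosubstrate reagent, rested 5 h at 37 C, then dosed and kept at 37 C up to 40 h. Nonlytic real-time luminescence from viable cells read at 0, 8, 16, 24, 32 and 40 h.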

[3] = qHTS RealTime-Glo MT Cell Viability Assay in HepG2 cells - 8 hour (AID 1224873); also: nearly all actives have a fitted effect of over 55% in size; also: potency is read from the fitted curve at half-maximal effect
Procedure, shortened: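 HepG2 cells mixed with RealTime-Glo MT reagents (NanoLuc plus cell-permeant prosubstrate) were seeded at 600 cells/well, incubated 5 h at 37 C/5% CO2, then pinned with compounds in DMSO; nonlytic luminescence tracked viability during 40 h treatment.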

[4] = qHTS RealTime-Glo MT Cell Viability Assay in HEK293 cells - 40 hour (AID 1224874); conditions: RealTime-Glo luminescence; max response: active compounds read low; also: nearly all actives have a fitted effect of over 50% in size; also: potency is read from the fitted curve at half-maximal effect
Procedure, shortened: (§3)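 600 cells/well were plated with the nonlytic NanoLuc/prosubstrate reagent, pre-incubated 5 h, then given 23 nL of compound in DMSO. Incubation at 37 C for 40 h, with luminescence from viable-cell-reduced substrate read repeatedly from 0 h.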

[5] = A CellTox Green Cytotoxicity Assay to monitor cytotoxicity in HepG2 cells - 16 hour (AID 1224876); also: nearly all actives have a fitted effect of over 45% in size; also: potency is read from the fitted curve at half-maximal effect
Procedure, shortened: (§4)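 HepG2 cells, 600/well, preincubated 5 h with CellTox Green dye, then exposed to Tox21 compounds in DMSO at 37 C for up to 40 h. Dead-cell DNA fluorescence read at the indicated time point.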

[6] = qHTS RealTime-Glo MT Cell Viability Assay in HepG2 cells - 32 hour (AID 1224877); also: nearly all actives have a fitted effect of over 55% in size; also: potency is read from the fitted curve at half-maximal effect
Procedure, shortened: (§5)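 HepG2 cells (600/well) were dispensed with RealTime-Glo reagents, incubated 5 h at 37 °C, then treated with compounds in DMSO for up to 40 h. Nonlytic NanoLuc luminescence reflecting viable cells was read at each stated time point.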

[7] = A CellTox Green Cytotoxicity Assay to monitor cytotoxicity in HepG2 cells - 24 hour (AID 1224878); also: nearly all actives have a fitted effect of over 45% in size; also: potency is read from the fitted curve at half-maximal effect
Procedure, shortened: as §4

[8] = A CellTox Green Cytotoxicity Assay to monitor cytotoxicity in HepG2 cells - 40 hour (AID 1224879); also: nearly all actives have a fitted effect of over 40% in size; also: potency is read from the fitted curve at half-maximal effect
Procedure, shortened: as §4

[9] = qHTS RealTime-Glo MT Cell Viability Assay in HEK293 cells - 0 hour (AID 1224880); also: top concentration of the series differs between compounds; nearly all actives have a fitted effect of over 45% in size
Procedure, shortened: as §3

[10] = A CellTox Green Cytotoxicity Assay to monitor cytotoxicity in HEK293 cells - 32 hour (AID 1224881); also: nearly all actives have a fitted effect of over 40% in size; also: potency is read from the fitted curve at half-maximal effect
Procedure, shortened: as §1

[11] = A CellTox Green Cytotoxicity Assay to monitor cytotoxicity in HepG2 cells - 0 hour (AID 1224882); also: nearly all actives have a fitted effect of over 35% in size
Procedure, shortened: as §4

[12] = A CellTox Green Cytotoxicity Assay to monitor cytotoxicity in HepG2 cells - 32 hour (AID 1224883); also: nearly all actives have a fitted effect of over 50% in size; also: potency is read from the fitted curve at half-maximal effect
Procedure, shortened: as §4

[13] = A CellTox Green Cytotoxicity Assay to monitor cytotoxicity in HEK293 cells - 8 hour (AID 1224884); also: nearly all actives have a fitted effect of over 35% in size
Procedure, shortened: as §1

[14] = qHTS RealTime-Glo MT Cell Viability Assay in HepG2 cells - 16 hour (AID 1224885); also: nearly all actives have a fitted effect of over 50% in size; also: potency is read from the fitted curve at half-maximal effect
Procedure, shortened: as §5

[15] = qHTS RealTime-Glo MT Cell Viability Assay in HEK293 cells - 24 hour (AID 1224886); also: nearly all actives have a fitted effect of over 50% in size; also: potency is read from the fitted curve at half-maximal effect
Procedure, shortened: as §2

[16] = qHTS RealTime-Glo MT Cell Viability Assay in HEK293 cells - 8 hour (AID 1224887); also: nearly all actives have a fitted effect of over 50% in size; also: potency is read from the fitted curve at half-maximal effect
Procedure, shortened: as §3

[17] = A CellTox Green Cytotoxicity Assay to monitor cytotoxicity in HEK293 cells - 16 hour (AID 1224888); also: nearly all actives have a fitted effect of over 35% in size
Procedure, shortened: as §1

[18] = qHTS RealTime-Glo MT Cell Viability Assay in HepG2 cells - 0 hour (AID 1224889); also: nearly all actives have a fitted effect of over 50% in size; also: potency is read from the fitted curve at half-maximal effect
Procedure, shortened: as §5

[19] = A CellTox Green Cytotoxicity Assay to monitor cytotoxicity in HepG2 cells - 8 hour (AID 1224890); also: nearly all actives have a fitted effect of over 45% in size; also: potency is read from the fitted curve at half-maximal effect
Procedure, shortened: as §4

[20] = A CellTox Green Cytotoxicity Assay to monitor cytotoxicity in HEK293 cells - 24 hour (AID 1224875)
Procedure, shortened: as §1
% is scaled to controls: 0 for no effect and ±100 for the full control effect.

CCC#N
inactive: Potency [1] | Potency [2] | Potency [3] | max response [4] 0.0723% | Potency [5] | Potency [6] | Potency [7] | Potency [8] | outcome [9] | Potency [10] | outcome [11] | Potency [12] | Potency [13] | Potency [14] | Potency [15] | Potency [16] | Potency [17] | Potency [18] | Potency [19]

O=C(CCN1CC1)OCC(CO)(COC(=O)CCN1CC1)COC(=O)CCN1CC1
inactive: Potency [1] | Potency [2] | Potency [3] | max response [4] 0.103% | Potency [5] | Potency [6] | Potency [7] | Potency [8] | outcome [9] | Potency [10] | outcome [11] | Potency [12] | Potency [13] | Potency [14] | Potency [15] | Potency [16] | Potency [17] | Potency [18] | Potency [19]

Nc1cc2c3c(c1)C(c1ccccc1)=N[C@@H](NC(=O)c1cccnc1)C(=O)N3CC2
inactive: Potency [1] | Potency [2] | Potency [3] | max response [4] -6.57% | Potency [5] | Potency [6] | Potency [7] | Potency [8] | outcome [9] | Potency [10] | outcome [11] | Potency [12] | Potency [13] | Potency [14] | Potency [16] | Potency [17] | Potency [18] | Potency [19]

CN1CCC(N(Cc2ccccc2)c2ccccc2)CC1
inactive: Potency [1] | Potency [2] | Potency [3] | max response [4] 0.452% | Potency [20] | Potency [5] | Potency [6] | Potency [7] | outcome [9] | Potency [10] | outcome [11] | Potency [12] | Potency [13] | Potency [14] | Potency [16] | Potency [17] | Potency [18] | Potency [19]

Nc1ccccc1Cl
inactive: Potency [1] | Potency [2] | Potency [3] | max response [4] 15.7% | Potency [5] | Potency [6] | Potency [7] | Potency [8] | outcome [9] | Potency [10] | outcome [11] | Potency [12] | Potency [13] | Potency [14] | Potency [15] | Potency [16] | Potency [17] | Potency [18] | Potency [19]

O=C(O)c1cccc(Cl)c1
inactive: Potency [1] | Potency [2] | Potency [3] | max response [4] 4.06% | Potency [5] | Potency [6] | Potency [7] | Potency [8] | outcome [9] | Potency [10] | outcome [11] | Potency [12] | Potency [13] | Potency [15] | Potency [16] | Potency [17] | Potency [18] | Potency [19]

NC1=NC(=O)C(c2ccccc2)O1 (centres undefined)
inactive: Potency [1] | Potency [2] | Potency [3] | max response [4] 1.11% | Potency [5] | Potency [6] | Potency [7] | Potency [8] | outcome [9] | Potency [10] | outcome [11] | Potency [12] | Potency [13] | Potency [14] | Potency [15] | Potency [16] | Potency [17] | Potency [18] | Potency [19]

COc1cccc2c1cc([N+](=O)[O-])c1c(C(=O)O)cc3c(c12)OCO3
active: Potency [2] 12.3 µM | Potency [4] 2.19 µM | Potency [7] 21.9 µM | Potency [15] 3.09 µM
inactive: Potency [1] | Potency [3] | Potency [5] | Potency [10] | outcome [11] | Potency [13] | Potency [14] | Potency [16] | Potency [17] | Potency [19]

CC(Oc1ccc(Oc2ncc(C(F)(F)F)cc2Cl)cc1)C(=O)O (centres undefined)
inactive: Potency [1] | Potency [2] | Potency [3] | Potency [20] | Potency [5] | Potency [6] | Potency [7] | outcome [9] | Potency [10] | outcome [11] | Potency [12] | Potency [13] | Potency [14] | Potency [15] | Potency [16] | Potency [17] | Potency [18] | Potency [19]

CC(C)(C)C(=O)C(Oc1ccc(Cl)cc1)n1cncn1 (centres undefined)
inactive: Potency [1] | Potency [2] | Potency [3] | Potency [20] | Potency [5] | Potency [6] | Potency [7] | Potency [8] | outcome [9] | Potency [10] | outcome [11] | Potency [12] | Potency [13] | Potency [16] | Potency [17] | Potency [18] | Potency [19]

C[C@H]1CCC[C@H](O)CCCCCc2cc(O)cc(O)c2C(=O)O1
active: Potency [2] 34.9 µM | Potency [4] 24.7 µM | Potency [15] 34.9 µM | Potency [16] 27.7 µM
inactive: Potency [1] | Potency [3] | Potency [20] | Potency [5] | Potency [6] | Potency [7] | outcome [11] | Potency [13] | Potency [14] | Potency [17] | Potency [18] | Potency [19]

CC(C)COP(=O)(OCC(C)C)OCC(C)C
inactive: Potency [1] | Potency [2] | Potency [3] | max response [4] 0.408% | Potency [5] | Potency [6] | Potency [7] | Potency [8] | Potency [10] | outcome [11] | Potency [12] | Potency [13] | Potency [14] | Potency [15] | Potency [16] | Potency [17] | Potency [18] | Potency [19]

N#CC(CCc1ccc(Cl)cc1)(Cn1cncn1)c1ccccc1 (centres undefined)
inactive: outcome [9] | outcome [11] | Potency [13]
active: Potency [1] 49 µM | Potency [2] 21.9 µM | Potency [3] 38.9 µM | Potency [4] 17.4 µM | Potency [5] 21.9 µM | Potency [6] 43.6 µM | Potency [7] 21.9 µM | Potency [8] 24.5 µM | Potency [10] 54.9 µM | Potency [12] 21.9 µM | Potency [14] 27.5 µM | Potency [15] 17.4 µM | Potency [16] 21.9 µM | Potency [19] 34.7 µM

CCC/C(=N\OCC)C1=C(O)CC(CC(C)SCC)CC1=O (centres undefined)
inactive: Potency [1] | Potency [2] | Potency [3] | Potency [20] | Potency [5] | Potency [6] | Potency [7] | Potency [8] | outcome [9] | Potency [10] | outcome [11] | Potency [12] | Potency [13] | Potency [16] | Potency [17] | Potency [18] | Potency [19]

C[C@]1(O)CC[C@H]2[C@@H]3CCC4=CC(=O)CC[C@]4(C)[C@@]3(F)[C@@H](O)C[C@@]21C
inactive: Potency [1] | Potency [2] | Potency [3] | Potency [5] | Potency [6] | Potency [7] | Potency [8] | Potency [10] | outcome [11] | Potency [12] | Potency [13] | Potency [14] | Potency [15] | Potency [16] | Potency [17] | Potency [19]
active: Potency [18] 12.4 µM
